Results on eight molecules are retold here after PubChem BioAssay (NCI).

Some test systems named below: SK-MEL-2 melanoma; EKVX NSCLC; SN12C renal; UO-31 renal; TK-10 renal; ACHN renal; A498 renal; CCRF-CEM leukemia; MOLT-4 leukemia; SR leukemia; RPMI-8226 leukemia; OVCAR-8 ovarian; OVCAR-5 ovarian; OVCAR-4 ovarian; SK-OV-3 ovarian; IGROV1 ovarian; OVCAR-3 ovarian; HS 578T breast; NCI/ADR-RES ovarian.
Common to all, as to assay: NCI-60 one-dose screen, 48 h (100 = growth as untreated, 0 = no growth, -100 = all killed)
Conditions in all cases: 10 µM unless noted

This is part of a sample that, as a whole, favours compounds with a hit. Of some 83,000 tested, about 20% had one in any assay.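 Negative percent growth values reflect cell death: -40 means 40% of the cells present at the start died, and -100 means all died.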 A number with no mark means an inactive call. Activity calls are given as the source filed them. The calls were made as follows: active = growth percent below 10; inactive = the rest.

`CC(C)=CCCC(C)c1ccc(C)c2c1OCN(CCCCCO)C2` (stereo unspecified): the growth in the experiment on SK-MEL-2 melanoma was 92.7%; with EKVX NSCLC, 102%; in the experiment on SN12C renal, 78.6%; with UO-31 renal, 57%; in the experiment with TK-10 renal, 73.7%; with ACHN renal it was 94.1%. In addition, the growth in the experiment on A498 renal is 75.3%; in the experiment on CCRF-CEM leukemia, 96%; in the experiment with MOLT-4 leukemia it was 66.5%; in the experiment on SR leukemia, 66.6%; in the experiment on RPMI-8226 leukemia it was 76.7%; in the experiment on OVCAR-8 ovarian, 90.1%. Also, the growth is 87.4% with OVCAR-5 ovarian; 95.4% in the experiment with OVCAR-4 ovarian; 88.8% with SK-OV-3 ovarian; 90.4% in the experiment on IGROV1 ovarian; 99.7% in the experiment with OVCAR-3 ovarian; 81.2% in the experiment with HS 578T breast. Besides, the growth with NCI/ADR-RES ovarian is 75.9%.
With `COc1ccc(C(=O)C/C(=C\c2ccc(Cl)cc2)C(=O)NCc2ccccc2)cc1`, the growth was 79.6% with SK-MEL-2 melanoma; 95.6% in the experiment with EKVX NSCLC; 91.3% in the experiment with SN12C renal; 76% in the experiment on UO-31 renal; 72.7% with TK-10 renal; 92.7% in the experiment with ACHN renal. Besides, the growth in the experiment with A498 renal is 88%; in the experiment with CCRF-CEM leukemia it was 73.5%; with MOLT-4 leukemia, 72.9%; in the experiment on SR leukemia it was 60.3%; in the experiment with RPMI-8226 leukemia, 75.7%; in the experiment with OVCAR-8 ovarian, 82.3%. The growth in the experiment on OVCAR-5 ovarian is 99.5%; with OVCAR-4 ovarian it was 105%; with SK-OV-3 ovarian it was 79.3%; with IGROV1 ovarian, 86.3%; in the experiment with OVCAR-3 ovarian, 100%; with HS 578T breast it was 86.4%. In addition, the growth in the experiment on NCI/ADR-RES ovarian was 89.1%.
Take `CCN1C(=S)N(c2ccccc2)C2NC(=S)N(/N=C/C=C/c3ccccc3OC)C21` (stereo unspecified): the growth in the experiment with SK-MEL-2 melanoma is 32.8%; in the experiment on EKVX NSCLC, 48.2%; in the experiment on SN12C renal, 24.6%; in the experiment on UO-31 renal, 44%; in the experiment with TK-10 renal, 68.6%; in the experiment on ACHN renal, 33.3%. In addition, the growth with A498 renal is 1.17% (active); with CCRF-CEM leukemia, 9.27% (active); with MOLT-4 leukemia it was 9.49% (active); in the experiment with SR leukemia it was 8.81% (active); in the experiment on RPMI-8226 leukemia, 13.3%; with OVCAR-8 ovarian it was 1.79% (active). In addition, the growth was 28.7% with OVCAR-5 ovarian; 45% with OVCAR-4 ovarian; 30.5% in the experiment with SK-OV-3 ovarian; 23.8% in the experiment with IGROV1 ovarian; 2.96% (active) in the experiment with OVCAR-3 ovarian; 9.64% (active) in the experiment with HS 578T breast. In the experiment on NCI/ADR-RES ovarian, the growth is 4.46% (active).
As for `O=C(Nc1nc2ccccc2s1)c1ccc(F)cc1`, the growth is 114% in the experiment on SK-MEL-2 melanoma; 77.8% with EKVX NSCLC; 108% in the experiment with SN12C renal; 89.1% in the experiment with UO-31 renal; 125% in the experiment on TK-10 renal; 98% with ACHN renal. Also, the growth with A498 renal is 89.8%; in the experiment with CCRF-CEM leukemia it was 101%; in the experiment with MOLT-4 leukemia, 100%; in the experiment with SR leukemia, 98.4%; with RPMI-8226 leukemia, 88.5%; in the experiment on OVCAR-8 ovarian, 109%. The growth with OVCAR-5 ovarian is 101%; in the experiment with OVCAR-4 ovarian, 85.4%; with SK-OV-3 ovarian, 108%; with IGROV1 ovarian, 88.9%; in the experiment on OVCAR-3 ovarian, 104%; in the experiment with HS 578T breast it was 140%. Besides, the growth with NCI/ADR-RES ovarian is 95.7%.
With `CCOC(=O)n1cc(-c2nonc2-c2cn(C(=O)OCC)c3ccc(Br)cc23)c2ccccc21`, the growth is 87.5% in the experiment with SK-MEL-2 melanoma; 73.3% in the experiment on EKVX NSCLC; 88.1% with SN12C renal; 46.9% with UO-31 renal; 90.8% in the experiment with TK-10 renal; 64.5% in the experiment with ACHN renal. The growth in the experiment with A498 renal was 82.3%; in the experiment with CCRF-CEM leukemia, 87.7%; with MOLT-4 leukemia, 72.2%; in the experiment on SR leukemia, 78.4%; in the experiment on RPMI-8226 leukemia, 88.9%; in the experiment with OVCAR-8 ovarian, 85.6%. Moreover, the growth with OVCAR-5 ovarian was 64.4%; in the experiment on OVCAR-4 ovarian, 79.1%; in the experiment on SK-OV-3 ovarian, 79.8%; with IGROV1 ovarian, 52.6%; with OVCAR-3 ovarian it was 79.1%; in the experiment on HS 578T breast it was 87%. For the same molecule, the growth in the experiment on NCI/ADR-RES ovarian was 86.5%.
As for `CCCCCCCCCc1ccc(OCCOCCOCCOCCOCCOCCOCCOCCOCCO)cc1`, the growth in the experiment on SK-MEL-2 melanoma was 7.03% (active); in the experiment on EKVX NSCLC, 15.5%; in the experiment on SN12C renal, 13%; in the experiment with UO-31 renal, 12.8%; in the experiment with TK-10 renal it was 23.1%; with ACHN renal, 18.9%. Moreover, the growth is -5.27% (active) in the experiment with A498 renal; -22.2% (active) in the experiment on CCRF-CEM leukemia; -17.6% (active) in the experiment on MOLT-4 leukemia; -2.84% (active) with SR leukemia; -12.1% (active) with RPMI-8226 leukemia; 9.01% (active) in the experiment with OVCAR-8 ovarian. Besides, the growth was 48.3% in the experiment on OVCAR-5 ovarian; 22.4% in the experiment with OVCAR-4 ovarian; 110% in the experiment with SK-OV-3 ovarian; 24.4% in the experiment with IGROV1 ovarian; 2.54% (active) in the experiment on OVCAR-3 ovarian; 8.85% (active) with HS 578T breast. In addition, the growth in the experiment on NCI/ADR-RES ovarian was 1.74% (active).
Consider `CS(=O)(=O)c1ccc(-c2cnn3ccc(-c4cccc(S(=O)(=O)C5CC5)c4)nc23)cc1`, for which the growth in the experiment with SK-MEL-2 melanoma is 49.4%; in the experiment on EKVX NSCLC it was 67.4%; in the experiment with SN12C renal, 55.3%; in the experiment with UO-31 renal, 49.8%; in the experiment on TK-10 renal, 45.8%; with ACHN renal, 54.7%. Besides, the growth is 30% with A498 renal; 21.3% in the experiment with CCRF-CEM leukemia; 15.3% in the experiment with MOLT-4 leukemia; 49.3% in the experiment on SR leukemia; 49.1% with RPMI-8226 leukemia; 43.7% in the experiment with OVCAR-8 ovarian. In addition, the growth was 67.9% in the experiment with OVCAR-4 ovarian; 32.2% in the experiment on SK-OV-3 ovarian; 13.1% in the experiment on IGROV1 ovarian; 54.7% in the experiment with OVCAR-3 ovarian; 45.5% in the experiment on HS 578T breast; 71.8% with NCI/ADR-RES ovarian.
For `O=C1Nc2ccccc2/C1=C/c1nc2ccccc2c(=O)[nH]1`, the growth is 103% in the experiment on SK-MEL-2 melanoma; 80.6% with EKVX NSCLC; 89.5% in the experiment with SN12C renal; 64.4% in the experiment with UO-31 renal; 181% in the experiment with TK-10 renal; 91.9% in the experiment on ACHN renal. For the same molecule, the growth in the experiment with A498 renal is 102%; in the experiment with CCRF-CEM leukemia, 55.8%; with MOLT-4 leukemia it was 86%; in the experiment on SR leukemia it was 31%; in the experiment with RPMI-8226 leukemia, 85.9%; with OVCAR-8 ovarian it was 93.4%. The growth in the experiment with OVCAR-5 ovarian was 125%; in the experiment with OVCAR-4 ovarian, 94.5%; in the experiment on SK-OV-3 ovarian, 96%; in the experiment with IGROV1 ovarian, 69.5%; in the experiment on OVCAR-3 ovarian it was 90.9%; in the experiment with HS 578T breast it was 93.4%. In addition, the growth with NCI/ADR-RES ovarian was 97%.
